In PubChem BioAssay (NCI):
The panel holds about 83,000 compounds, 20% with a hit somewhere; the sample as a whole holds those more often.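 Results are percent growth after 48 hours of single-concentration exposure. 100 means growth as in untreated cells, lower positive values show inhibition; negative values down to -100 show cell death.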 Activity calls are given as the source filed them.

What follows are compounds tested on BT-549 breast (assay: NCI-60 one-dose screen, 48 h (100 = growth as untreated, 0 = no growth, -100 = all killed)). Settings: 10 µM unless noted.
Method: Growth inhibition of the BT-549 human tumor cell line is measured as a screen for anti-cancer activity. Cells are grown in 96 well plates and exposed to the test compound for 48 hours. Compounds are tested at a single concentration, which is 10^-5 M for most compounds. The reported endpoint is percent growth (GI% or GIPRCNT), where numbers from 0 - 100% represent growth inhibition, and numbers from -100% - 0 represent cell death. For example, a value of 40 represents 60% growth inhibition. A value of 0 means no net growth occurred over the course of the experiment. A value of -40 indicates 40% of cells at the beginning of the experiment died by the end of the experiment. A value of -100 means all cells are dead at the end of the experiment.
NCI-60 Human Tumor Cell Lines Screen was performed using the standard one-dose NCI protocol, which is described in more detail at https://dtp.cancer.gov/discovery_development/nci-60/default.htm.
Compounds with GIPRCNT values below 10 were considered active. Activity score was based on GIPRCNT using the following formula: […]
Score is 0 for GIPRCNT values of 100 or above, 50 for GIPRCNT values of 0, and 100 for GIPRCNT values of -100.

Row | SMILES | growth
1 | C1CN(SSN2CCOCC2)CCO1 | -90% [100 µM] (active)
2 | COc1ccc(\C=N/N=C(N)/C(N)=N\N=C/c2ccc(OC)cc2)cc1 | 116% (inactive)
3 | C#CCNC(=O)[C@H](CC)[C@H]1CC[C@H](C)[C@H]([C@@H](C)[C@H](O)[C@H](C)C(=O)[C@H](CC)C2O[C@]3(C=CC(=O)[C@]4(CC[C@@](C)([C@H]5CC[C@](O)(CC)[C@H](C)O5)O4)O3)[C@H](C)C[C@@H]2C)O1 (stereo not given in full) | 40.9% (inactive)
4 | O=C1Nc2ccc(C(=O)O)cc2/C1=N/c1nnc(Sc2ccccc2)s1 | 123% (inactive)
5 | COc1ccc(C(=O)C/C(=C\c2ccc(Cl)cc2)C(=O)NCc2ccccc2)cc1 | 110% (inactive)
6 | Cc1cc(N2CCN(CC(=O)Nc3ccc4c(ccn4C)c3)CC2)nc(N2CCCCCC2)n1 | 89.7% (inactive)
7 | O=c1scc(-c2ccc(C(F)(F)F)cc2)s1 | 88.3% (inactive)
8 | COc1ccc(-c2nc3c(ncc4ccc(=O)[nH]c43)s2)cc1 | 86.4% (inactive)
9 | O=C(CN1C(=O)NC2NC(=O)NC21)N/N=C/c1ccccc1[N+](=O)[O-] (stereo not given) | 97.9% (inactive)
10 | COC(=O)/C=C1/SC(=Nc2cccc(OC)c2)N(CCc2c[nH]c3ccc(O)cc23)C1=O | 33.1% (inactive)
11 | Fc1cc2c(cc1Cl)N(c1ncnc3ccc(-c4ccc5n[nH]nc5c4)cc13)CC2 | 88.2% (inactive)
12 | O=C(O)CCN1C(=O)/C(=C/C(Cl)=C/c2ccccc2)SC1=S | 16.9% (inactive)
13 | Nc1n[nH]c2ccc([C@H]3[C@@H]4C5CCC(C5)[C@@H]4c4c(ccc5[nH]ncc45)N3S(=O)(=O)C3CC3)cc12 (stereo not given in full) | -2.63% (active)
14 | Nc1cnc(C(=O)NNc2nc3cc(F)ccc3n3cccc23)cn1 | 52.9% (inactive)
15 | c1ccc(-c2oc(-c3ccccc3)c(CN3CCCCC3)c2CN2CCCCC2)cc1 | 43.3% (inactive)
16 | C=CC(=O)N1CCN(c2cccc(Oc3nccc(Nc4nnc(-c5ccc(Br)cc5)s4)n3)c2)CC1 | 67.1% (inactive)
17 | COc1c(B(O)O)cccc1-c1cc(C)c2c(ccc3[nH]ncc32)n1 | 23.1% (inactive)
18 | NC(=O)c1c(NC(=O)c2ccc3ccccc3c2)sc2c1CCC(=O)C2 | 20.9% (inactive)
19 | COc1cc(OCc2cccc(Br)c2C)cc(OC)c1C=O | 70.9% (inactive)
20 | CC1=C2[C@@H](CC1)[C@]1(C)O[C@@](C(C)C)(C[C@H]1OC(=O)[C@H](C)O)[C@H]2OC(=O)/C=C/c1ccccc1 | 15.9% (inactive)

Row | SMILES | growth
21 | CSc1oc(C)nc1[P+](c1ccccc1)(c1ccccc1)c1ccccc1 | 43.4% (inactive)
22 | COc1ccc(/C=C/C(=O)c2ccc(Nc3ccnc4cc(Cl)ccc34)cc2)cc1 | 101% (inactive)
23 | C=CCn1c(C)nc2ccc(Nc3nc(Nc4ccc5nc(C)n(CC=C)c5c4)c4ccccc4n3)cc21 | 72.1% (inactive)
24 | Cn1cc(-c2nonc2-c2cn(C)c3ccccc23)c2ccccc21 | 31.1% (inactive)
25 | NC(Cc1ccc(O)c([N+](=O)[O-])c1)C(=O)O (stereo not given) | 96.9% (inactive)
26 | COc1ccc(C(C)=O)cc1S(=O)(=O)Nc1c(N)nc(SC)[nH]c1=O | 117% (inactive)
27 | Nc1c(C(=O)Nc2ccncc2)sc2nc3c(cc12)C(O)CCC3 (stereo not given) | 113% (inactive)
28 | COc1ccc(/C=N\Nc2nc(SCCC(C)C)nc(-c3ccc(OC)cc3)c2C#N)cc1 | 93.1% (inactive)
29 | N#CSCC1CC(O)(c2ccccc2)CC(c2ccc(F)cc2)O1 (stereo not given) | -9.66% (active)
30 | CCOc1ccc(NC(=O)CSc2oc(-c3ccccc3)nc2S(=O)(=O)c2ccc(C)cc2)cc1 | 94% (inactive)
31 | CCCCCC(/C=N\NC(=S)N/N=C/C(=C/c1ccccc1)CCCCC)=C\c1ccccc1 | 83.4% (inactive)
32 | CCN(CC)CC(O)COc1c(Br)c(Br)c(Br)c2c1OC(C)(C)C2 (stereo not given) | 95.6% (inactive)
33 | COc1ccc(C2=Nc3c(N)nc(N)nc3NC(c3cccc(Nc4ccnc5cc(C(F)(F)F)ccc45)c3)C2)cc1 (stereo not given) | 107% (inactive)
34 | O=C(Nc1ccc(Oc2cccc(Cl)c2)c(Cl)c1)c1cnccn1 | 57.4% (inactive)
35 | Nc1n[nH]c2cccc(C#Cc3cccc(C(=O)Nc4cc(C(F)(F)F)cc(C(F)(F)F)c4)c3)c12 | 98.6% (inactive)
36 | Clc1ccc2c(NC3CCC(N4CCOCC4)CC3)ccnc2c1 (stereo not given) | 67.4% (inactive)
37 | CC/C(=C(/c1ccc(Cl)cc1)c1ccc(OCCN(C)C)cc1)c1ccc(Cl)cc1 | 82.7% (inactive)
38 | CCOC(=O)c1ccc(NC(=O)c2nc(-c3cc(OC)c(OC)c(OC)c3)n(-c3ccc(Cl)cc3)n2)cc1 | 74.6% (inactive)
39 | CCCCCCCCCc1ccc(OCCOCCOCCOCCOCCOCCOCCOCCOCCO)cc1 | -9.07% (active)
40 | O=C1/C(=C/c2ccccc2Br)COc2ccc(O)cc21 | 53.9% (inactive)
